A selection: hits, their analogues and other compounds. The true share with any hit is near 3.6%.
pS6 MEF inh = inhibitors of mTORC1 signaling in Tsc2-/- p53-/- MEF cells; Tsc2-/- p53-/- MEF, phospho-rpS6 immunofluorescence/PI, 24 h; Potency, µM (series often up to 38.3 µM), without a hit: at the highest dose activity change, negative = inhibition, most hits filed as inhibitors; 0.78% of 44,000 active; AID 493208;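 further: potency means the concentration at half of the fitted maximal effect; plate controls were DMSO for no effect and rapamycin for full effect; nearly all actives have a fitted effect of over 50% in size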
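Plate MEFs (Tsc2-/-, p53-/-, empty vector) in DMEM/10% FBS; after 24 h add compound, incubate 24 h at 37 degree Celsius; fix in PFA/TX-100, block, stain phospho-rpS6 and 10 uM PI; scan at 488 nm; report % positive cells.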
HTT promoter inh = HTT promoter inhibition | HEK293 HTT promoter firefly luciferase reporter, 24 h | Potency, µM (titrated, usually from 57.5 µM), inactives show at the highest dose activity change, negative = inhibition, usual class: inhibitors | 0.93% of 48,000 active; further: potency means the concentration at half of the fitted maximal effect; nearly all actives have a fitted effect of over 50% in size
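Firefly luciferase readout (Dual-Glo, 10 min RT) after 24 h, 37 °C compound exposure (final up to 57.5 uM) of HEK293 reporter cells cultured 24 h beforehand; PTC124 at 50 uM final as control inhibitor; activity scaled vehicle 0%, zero RLU -100%.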
S16 F2sN tox = cytotoxicity in S16 Pmp22-F2sN Schwann cells | S16 Pmp22-F2sN Schwann cells viability, CellTiter-Glo, 24 h | 0.48% of 43,000 active | Potency, µM (top dose mostly 57.5 µM), for the others: at the highest dose activity change, negative = cytotoxicity, usual class: cytotoxic; further: potency means the concentration at half of the fitted maximal effect; on the % scale 0 is the no-effect control and ±100 the full control effect; nearly all actives have a fitted effect of over 65% in size
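Seed 500-1,000 S16 Pmp22-F2sN cells per well in phenol-red-free DMEM with 10% heat-inactivated FBS; pin-add 23 nL compound; incubate 24 h at 37C; add CellTiter-Glo, wait 15 min protected from light; read luminescence.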
HTT-AS promoter = activates huntingtin-antisense promoter activity | HEK293 HTT-AS promoter firefly luciferase reporter, 24 h; response scale: percent change from vehicle, -100% = no light | Potency, µM (series often up to 57.5 µM), for inactives: top-dose activity change, positive = activation, hits mostly activators | 0.24% of 48,000 active; further: potency means the concentration at half of the fitted maximal effect; nearly all actives have a fitted effect of over 55% in size
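Firefly luciferase signal from promoter-reporter HEK293 cells was scaled between vehicle (0%) and zero RLU (-100%). Compounds were tested at final concentrations of up to 57.5 uM over 24 h at 37 degrees C. PTC124 at 50 uM final served as control inhibitor.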
PMP22 txn = modulators of PMP22 gene transcription in S16 Schwann cells; S16 Pmp22-F2sN Schwann cells, FLuc/NLuc coincidence luminescence, 24 h; Potency, µM (doses to about 57.5 µM), inactives show top-dose activity change, negative = inhibition, actives largely listed as inhibitors; 2% of 43,000 active; active means clear falling dose curves in both reporters; inconclusive means both reporters move, but less clearly or upward; inactive means either reporter flat; the % is the NLuc reporter signal; further: potency means the concentration at half of the fitted maximal effect; on the % scale 0 is the no-effect control and ±100 the full control effect
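Reporter cells (S16 Pmp22-F2sN, 500–1,000 per well) exposed to compounds for 24 h, 37C, 5% CO2; lysis with FLuc read after 10 min, then Stop&Glo and NLuc read after 10 min.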
SKOV3 invasion = ovarian cancer metastasis inhibition, 3D TME model. SKOV3ip1-GFP adhesion/invasion on 3D omental model, fluorescence. Potency, µM (highest dose often 45.8 µM), for the others: top-dose activity change, negative = inhibition, actives largely listed as inhibitors. 0.1% of 46,000 active;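 further: potency means the concentration at half of the fitted maximal effect; plate controls were DMSO wells for no effect and tomatine positive control wells for full effect; nearly all actives have a fitted effect of over 65% in size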
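A 3D layer of primary human omental fibroblasts, mesothelial cells, fibronectin and collagen I, grown 48 hr, received SKOV3ip1-GFP cells in serum-free medium plus compounds at 0.36-46 umol/L. After 2 hr RT and 16 hr 37 C, fixed adherent GFP cells were counted; normalized to DMSO and tomatine.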
NLuc sat counter = NanoLuc enzyme inhibition artifact for PMP22 screen. Potency, µM (titrated, usually from 57.5 µM), without a hit: top-dose activity change, negative = inhibition, usual class: inhibitors. shares compounds with PMP22 txn. Secreted NLuc enzyme (filtered S16 cell medium), Nano-Glo luminescence. 4% of 690 active. AID 1508638; further: potency means the concentration at half of the fitted maximal effect; on the % scale 0 is the no-effect control and ±100 the full control effect
NLuc Km ctr = inhibits NanoLuc under Km conditions, PMP22 counter-screen. 5% of 690 active. shares compounds with PMP22 txn. Potency, µM (top dose mostly 57.5 µM), for inactives: top-dose activity change, negative = inhibition, most hits filed as inhibitors. secreted NLuc enzyme, coelenterazine luminescence, Km conditions; further: potency means the concentration at half of the fitted maximal effect; on the % scale 0 is the no-effect control and ±100 the full control effect
FLuc counter = inhibits firefly luciferase, PMP22 counter-screen; shares compounds with PMP22 txn; purified P. pyralis FLuc, luminescence, 10 min; AID 1508640; Potency, µM (highest dose often 57.5 µM), for the others: at the highest dose activity, negative = inhibition, most hits filed as inhibitors; 690 tested, under 10 active; further: % of control where 0% means no effect
Target sequence (P08659 whole entry, looked up): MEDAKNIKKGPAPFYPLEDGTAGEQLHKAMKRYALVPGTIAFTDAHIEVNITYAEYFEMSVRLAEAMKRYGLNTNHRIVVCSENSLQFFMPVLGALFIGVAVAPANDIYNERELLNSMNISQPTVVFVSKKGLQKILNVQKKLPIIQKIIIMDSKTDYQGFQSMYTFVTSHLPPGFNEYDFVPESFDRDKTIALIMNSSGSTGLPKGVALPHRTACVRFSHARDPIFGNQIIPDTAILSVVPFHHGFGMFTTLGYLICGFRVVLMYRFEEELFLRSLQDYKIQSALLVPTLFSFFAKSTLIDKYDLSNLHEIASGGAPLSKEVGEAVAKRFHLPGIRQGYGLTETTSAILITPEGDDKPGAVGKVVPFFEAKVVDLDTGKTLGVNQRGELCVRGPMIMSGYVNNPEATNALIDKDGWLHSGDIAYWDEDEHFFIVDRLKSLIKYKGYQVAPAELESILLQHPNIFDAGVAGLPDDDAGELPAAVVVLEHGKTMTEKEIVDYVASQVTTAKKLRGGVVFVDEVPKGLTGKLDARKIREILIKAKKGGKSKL
S16 viab conf = confirmation of cytotoxicity in S16 Pmp22-F2sN Schwann cells (luciferase reporters placed in the Pmp22 gene); Potency, µM (top dose mostly 57.5 µM), for the others: at the top dose activity change, negative = viability loss, actives largely listed as cytotoxic; 7% of 690 active; S16 Schwann cells viability, CellTiter-Glo ATP luminescence, 24 h; shares compounds with PMP22 txn; further: potency means the concentration at half of the fitted maximal effect; on the % scale 0 is the no-effect control and ±100 the full control effect
PMP22 txn conf = confirmation of modulators of PMP22 gene transcription in S16 cells. S16 Schwann cells Pmp22-F2sN, dual luciferase, 24 h. AID 1508646. Potency, µM (series often up to 57.5 µM), without a hit: at the top dose activity change, negative = inhibition, hits mostly inhibitors. 22% of 690 active. shares compounds with PMP22 txn; active means clear falling dose curves in both reporters; inconclusive means both reporters move, but less clearly or upward; inactive means either reporter flat; the % is the FLuc reporter signal; further: potency means the concentration at half of the fitted maximal effect
PMP22 HiBiT cnf = confirmation of modulators of rat PMP22 protein expression. AID 1508647. S16 Schwann cells Pmp22-HiBiT, luminescence, 48 h. Potency, µM (top dose mostly 27.9 µM), inactives show at the top dose activity change, negative = inhibition, actives largely listed as inhibitors. shares compounds with PMP22 txn. 95 tested, under 10 active
Starred values were filed as active, the others as inactive; i = inactive; ? = inconclusive; / = no result given; [ ] = dose if it differs, or a comment. Unless noted, the call rests on the fitted dose curve; in most records, active means well fitted curve in the direction sought with a large enough effect; inconclusive means small, poorly fitted or top-dose-only effect, or another doubt; inactive means no such curve, though single readings can be large; an effect the other way counts as inactive or inconclusive.

SMILES	pS6 MEF inh	HTT promoter inh	S16 F2sN tox	HTT-AS promoter	PMP22 txn	SKOV3 invasion	NLuc sat counter	NLuc Km ctr	FLuc counter	S16 viab conf	PMP22 txn conf	others
CC(C)c1nn2c(=O)cc(COC(=O)c3ccccc3Cl)nc2s1	-10%	25%	-5%	?	?	7%	/	/	/	/	/
CN(C1CCCCC1)S(=O)(=O)c1ccc2c(c1)c(=O)c(C(=O)NCc1ccc(Cl)cc1)cn2C	0%	-11%	-1%	29%[11.5 µM]	?	-7%	-1%	7%	7%	-11%	-31%
CC1CCN(C(=O)CSc2nnc(NC(=O)Nc3ccccc3)s2)CC1	3%	?	-24%	-33%	19µM*	i	?	?	?	?	1%
CCOC(=O)c1c(C)n(-c2ccccc2)c2ccc(OC(=O)c3cccc(Cl)c3)cc12	-5%	2%	?	-4%	-16%	3%	/	/	/	/	/
CCOc1ccc(S(=O)(=O)Nc2ccc3oc(C)c(C(=O)OC(C)C)c3c2)cc1	-23%	?	-3%	-7%	?	-3%	/	/	/	/	/
CC1=Nc2cc(C(=O)NCCc3ccccc3)ccc2Sc2c(C)ccc(C)c21	-13%	?	-3%	-40%	2.7µM*	2%	-5%	4%	-11%	?	?
CC1(COc2ccc3c(c2)ncn3-c2ccc3cccc(N4CCC(N)CC4)c3n2)COC1	/	?	/	-51%	/	-4%	/	/	/	/	/
CCCOc1ccc(CN2C(=O)C(=O)c3cccc(C)c32)cc1	?	?	-7%	-28%	11µM*	?	?	?	-16%	?	?
CC(C)[C@H](C(=O)Nc1ccc(C(=O)NO)cc1)c1ccccc1	/	162%	/	?	/	-25%	/	/	/	/	/
Cc1ccc(Cl)cc1N1CCN(C(=O)c2ccc(C)c(-n3c(C)nc4cccnc43)c2)CC1	-3%	?	?	-52%	19µM*	5%	22µM*	19µM*	7%	-14%	?
CCCCOC(=O)c1ccc(NC(=O)c2ccc3c(c2)CCN3S(=O)(=O)c2ccccc2)cc1	?	?	25%	-24%	2%	0%	/	/	/	/	/

Compound activity as filed in PubChem BioAssay.
